Experimental findings from the supplement of paper PMC10849652 are described below.

Of roughly 7,900 targets only a part is listed; those with a hit were picked by preference. About 0.6% of all pairs of compound and target were hits. A number with no mark means an inactive call.

What all share (assay): log2 fold change, soluble protein after heating vs DMSO (PISA); higher = thermal stabilisation; K562 cells, 10 uM, 30 min; active = over 0.2 and 3.5 SD of the protein, either way, in both replicates (recomputed)
The target in one test is AAGAB (UniProt Q6PD74). The procedure, abridged: (§1)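 K562 cells at 2×10^6 cells/mL were treated with 10 μM compound for 30 min. Aliquots were heated for 3 min across 48°C-58°C, pooled, and extracted in PBS with 0.5% NP-40 at 4°C; soluble protein was the supernatant after 21,000xg for 90 min. Soluble protein was quantified by TMTpro 16plex LC-MS/MS with channel sums equalised, and reported as log2 fold change in thermal stability against DMSO controls, with values from duplicates.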
AAGAB, sequence (Q6PD74 whole entry, looked up): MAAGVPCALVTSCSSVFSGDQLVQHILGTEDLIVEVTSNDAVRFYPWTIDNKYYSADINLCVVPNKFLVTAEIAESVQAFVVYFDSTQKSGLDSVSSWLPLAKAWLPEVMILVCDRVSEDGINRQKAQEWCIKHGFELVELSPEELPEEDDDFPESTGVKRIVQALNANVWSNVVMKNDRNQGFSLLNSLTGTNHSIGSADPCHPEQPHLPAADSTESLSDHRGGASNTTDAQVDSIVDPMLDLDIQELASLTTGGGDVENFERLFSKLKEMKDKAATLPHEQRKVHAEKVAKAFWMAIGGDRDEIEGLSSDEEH

For test [1], the target named is AAK1 (UniProt A0A096LP25). In short, it runs like this: as §1
The target of test [2] is AAK1 (UniProt Q2M2I8). In short, it runs like this: as §1
AAK1 (UniProt Q2M2I8), sequence (Q2M2I8 whole entry, looked up): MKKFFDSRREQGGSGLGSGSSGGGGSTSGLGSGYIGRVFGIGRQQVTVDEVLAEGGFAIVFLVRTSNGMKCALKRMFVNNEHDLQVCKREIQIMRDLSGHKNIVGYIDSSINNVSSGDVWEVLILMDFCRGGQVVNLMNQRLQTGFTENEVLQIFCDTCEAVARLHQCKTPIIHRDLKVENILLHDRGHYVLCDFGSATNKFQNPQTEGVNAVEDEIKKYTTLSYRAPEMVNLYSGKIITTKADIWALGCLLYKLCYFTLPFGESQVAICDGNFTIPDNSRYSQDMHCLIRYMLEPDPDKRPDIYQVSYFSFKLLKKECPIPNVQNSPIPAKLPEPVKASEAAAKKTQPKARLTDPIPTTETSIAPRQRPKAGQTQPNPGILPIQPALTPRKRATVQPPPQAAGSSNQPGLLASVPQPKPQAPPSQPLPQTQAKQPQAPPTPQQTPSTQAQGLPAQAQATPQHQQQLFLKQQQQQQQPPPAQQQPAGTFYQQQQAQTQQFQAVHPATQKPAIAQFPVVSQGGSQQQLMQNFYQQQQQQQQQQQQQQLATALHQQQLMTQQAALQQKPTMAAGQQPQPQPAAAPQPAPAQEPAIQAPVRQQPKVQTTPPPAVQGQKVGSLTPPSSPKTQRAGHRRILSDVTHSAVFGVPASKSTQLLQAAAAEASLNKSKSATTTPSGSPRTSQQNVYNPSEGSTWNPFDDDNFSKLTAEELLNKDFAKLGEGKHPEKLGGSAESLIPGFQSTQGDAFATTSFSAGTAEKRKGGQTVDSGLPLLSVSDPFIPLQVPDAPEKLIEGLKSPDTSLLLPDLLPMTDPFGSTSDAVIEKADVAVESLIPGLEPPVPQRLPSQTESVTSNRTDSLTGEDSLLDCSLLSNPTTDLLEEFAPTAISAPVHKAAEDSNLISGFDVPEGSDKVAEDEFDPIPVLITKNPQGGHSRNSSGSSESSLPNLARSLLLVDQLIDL

For the compound `Cc1cn(-c2cc(NC(=O)c3ccc(C)c(Nc4nccc(-c5cccnc5)n4)c3)cc(C(F)(F)F)c2)cn1` [nilotinib], the log2 fold change with AAGAB is -0.077; with AAK1 [1] it was -0.084; with AAK1 [2], 0.027.
On the same counts, the results for `Cc1ccc(NC(=O)c2ccc(CN3CC[C@H](N(C)C)C3)c(C(F)(F)F)c2)cc1Nc1nccc(-c2cncnc2)n1` [bafetinib] are -0.046, -0.058 and -0.016.
On the same counts, the results for `CN1CC[C@H](c2c(O)cc(O)c3c(=O)cc(-c4ccccc4Cl)oc23)[C@H](O)C1` [alvocidib] are 0.008, -0.009 and 0.025.
Take `CN1CCc2c(c3ccccc3n2Cc2ccc(C(=O)NO)cc2)C1` [Tubastatin A]: the log2 fold change is 0.016 with AAGAB, -0.05 with AAK1 [1] and 0.003 with AAK1 [2].
As for `CS(=O)(=O)CCNCc1ccc(-c2ccc3ncnc(Nc4ccc(OCc5cccc(F)c5)c(Cl)c4)c3c2)o1` [lapatinib], the log2 fold change is -0.038 with AAGAB and 0.038 with AAK1 [2].
For `Cc1ccc(NC(=O)c2cccc(C(C)(C)C#N)c2)cc1Nc1ccc2ncn(C)c(=O)c2c1`, the results for the log2 fold change with AAGAB, with AAK1 [1] and in the test with AAK1 [2] were -0.153, -0.131 and 0.01, respectively.
`Nc1ccccc1NC(=O)c1ccc(CNC(=O)OCc2cccnc2)cc1` [entinostat]: the values for the log2 fold change with AAGAB, in the test with AAK1 [1] and with AAK1 [2] were 0.004, -0.061 and -0.015, respectively.
Take `c1cn2cc(-c3ccc4cn[nH]c4c3)nc(Nc3ccc(N4CCOCC4)cc3)c2n1` [entospletinib]: the log2 fold change in the test with AAGAB is 0.116; in the test with AAK1 [1], 0.224; with AAK1 [2] it was 0.132.
Turning to `CC[C@@H]1C(=O)N(C)c2cnc(Nc3ccc(C(=O)N[C@H]4CC[C@H](N5CCN(CC6CC6)CC5)CC4)cc3OC)nc2N1C(C)C` [volasertib], the log2 fold change was -0.551 (active) with AAGAB and 0.121 with AAK1 [2].
Take `Cn1cncc1[C@@](N)(c1ccc(Cl)cc1)c1ccc2c(c1)c(-c1cccc(Cl)c1)cc(=O)n2C` [tipifarnib]: the log2 fold change was -0.031 with AAGAB and -0.057 with AAK1 [2].
Take `CN1CCN(CCOc2cc(OC3CCOCC3)c3c(Nc4c(Cl)ccc5c4OCO5)ncnc3c2)CC1` [saracatinib]: the log2 fold change with AAGAB was 0.168; in the test with AAK1 [1] it was 0.147; with AAK1 [2], 0.
Regarding `COc1cc2nc(-c3cc(F)ccc3O)nc(N[C@@H]3CNC[C@H]3C(C)(C)O)c2cc1OC`, the log2 fold change with AAGAB was -0.064; in the test with AAK1 [2], 0.024.
